Dicer processing = human Dicer pre-microRNA cleavage inhibition | cat-ELCCA pre-miR-21 Dicer processing, chemiluminescence; hits give high values | 47,000 compounds, 6% hits | z-score at 25 µM | AID 1347074; in the data active = z-score above about 3, passing the limit was not always enough;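 note: plate controls were vehicle for no effect and no enzyme for full effect; higher signal means more uncleaved substrate so more Dicer inhibition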
Starred values were filed as active, the others as inactive. The sample as a whole holds a higher share of hits than the screen did.

SMILES | Dicer processing
O=C(NO)c1csc(-c2cccnc2)n1 | -1
Cc1cccc(C(=O)N(Cc2ccccc2)C(C)C)c1C | -1.2
CC(C)(C)c1cc2nc(-c3cccc([N+](=O)[O-])c3)cc(C(F)(F)F)n2n1 | 0.36
N#Cc1ccc(CSC(=N)N)cc1 | -1.7
COc1ccc(C(C)=O)cc1CS(=O)(=O)Cc1cc(C(C)=O)ccc1OC | 1.1
Cc1c(O)c(=O)n(-c2ccccc2)n1C | 0.57
CCCc1cc2c(=O)c(-c3ccc4c(c3)OCCO4)coc2cc1O | 0.45
Cc1onc(-c2c(Cl)cccc2Cl)c1C(=O)Nc1nc(-c2ccccc2)cs1 | 2.1
Cc1cc2n(n1)C(c1ccc(N(C)C)cc1)Nc1ccccc1-2 (stereo unspecified) | 1.3
Cc1ccc(S(=O)(=O)Nc2ccccc2Sc2ncnc3c(C)csc23)cc1 | -2.4
COC(=O)c1ccc(C2Oc3nc(SC)nnc3-c3ccccc3N2C(C)=O)cc1 (stereo unspecified) | 0.82
Cc1ccccc1OCCCn1c(C(C)O)nc2ccccc21 (stereo unspecified) | -0.15
Cc1ccc(S(=O)(=O)Oc2ccc(-c3ccc(OS(=O)(=O)c4ccc(C)cc4)cc3)cc2)cc1 | -0.18
O=C(Nc1cccc(S(=O)(=O)N2CCOCC2)c1)c1cc2sc3ccccc3c2s1 | -0.66
CNC(=O)N1CCCC(Cn2cccc2)C1 (stereo unspecified) | 1.1
COC(=O)C1=NOC2C(=O)N(c3ccc(C)cc3)C(=O)C12 (stereo unspecified) | 3.6*
Nc1nc2nc(N3CCOCC3)[nH]c2c(=O)[nH]1 | -0.4
Cc1c2c(=O)n(-c3ccccc3)[nH]c2cc(=O)n1Cc1ccco1 | 3.3*
COc1cccc(N2C(=O)CC(Sc3nnc(C)s3)C2=O)c1 (stereo unspecified) | 0.35
CC1=C(C(N)=O)C(c2ccc(Cl)cc2)n2nc(-c3ccc(N(C)C)cc3)nc2N1 (stereo unspecified) | -2.3
COc1ccc(Nc2ncnc(N)n2)cc1 | 1.1
O=C(NC(=O)c1ccccc1O)c1ccc(F)cc1 | -1.2
CCCOc1ccc(-c2cn3ccccc3n2)cc1 | 3.9*
CCOC(=O)Cn1c(=O)c(C(=O)NC(=O)OCC)cn(Cc2ccccn2)c1=O | -0.66
O=C(c1ccc([N+](=O)[O-])cc1)c1ccc2c(c1)CCC2 | 3.6*
SMILES | Dicer processing
O=C(NNC(=S)NCC1CC1)C1CC1 | 3.4*
Cn1c(-c2ccccc2)cnc1NCc1cc(Cl)ccc1O | 1.5
O=C(c1cc2n(n1)C(C(F)(F)F)CC(c1ccc(Cl)cc1)N2)N1CCOCC1 (stereo unspecified) | 0.29
O=C1CC(c2ccco2)CC2=C1C(c1ccccc1)n1nc(C(F)(F)F)nc1N2 (stereo unspecified) | 0.25
CCN(CC)c1ccc(NC(=O)c2cccs2)c(N(CC)CC)n1 | 0.65
CSc1ccc(Cl)cc1NC(=O)c1c(C)noc1C | 16
Cc1cc(C)c2ccc(NC(=O)c3ccc(C(F)(F)F)cc3)nc2n1 | 0.2
O=C(O)CSCC(=O)Nc1ccc2c(c1)OCCCO2 | 1.8
O=[N+]([O-])C1=Cc2c(ccc3ccccc23)OC1c1c(Cl)cccc1Cl (stereo unspecified) | -0.42
Cc1ccc(-c2cnc3c(-c4ccc(Cl)cc4)cnn3c2N)cc1 | 2.3
CCSc1ccc(/C(N)=N/OC(=O)C(C)(C)C)cn1 | -0.49
COc1ccc2cccc3c2c1C=CC3=O | 4.2*
Cc1cc2nc(NC3=NCN(Cc4cccnc4)CN3)nc(C)c2cc1C | 1.5
CCN(CC)C(=S)Oc1c(C)c(C)nc(=S)n1CCCOC | 9.4*
CC(=O)ON1C(=O)c2cccc3cccc(c23)C1=O | 1.2
CCOC(=O)c1cc2ccccc2c(=O)s1 | 0.03
c1ccc(NC2=NCCCCC2)cc1 | -1.9
COCCOC(=O)c1c(C)oc2ccc(OCc3ccccc3Br)cc12 | 0.4
Cc1ccccc1OCc1nc2c3c4c(sc3ncn2n1)C(C)(C)NC(C)(C)C4 | -0.15
CSc1cc(=O)c2ccccc2s1 | 1
Cc1ccc(-c2cc(O)cc3sc(=O)oc23)cc1Cl | 5.3*
COc1ccc(Nc2nc(-c3ccccn3)cs2)cc1 | 6.4*
O=C(CCc1ccc(O)cc1)NNC(=S)NCCc1ccccc1 | -0.71
O=C(c1ccc(Sc2ccccn2)c([N+](=O)[O-])c1)N1CC=CCC1 | -0.66
CC1=C(C(=O)OCC2CCCO2)C(c2coc3ccc(Cl)cc3c2=O)C2=C(CCCC2=O)N1 (stereo unspecified) | 2.1
SMILES | Dicer processing
CC1(C)CC(=O)C2=C(C1)Nc1ccc3ccccc3c1C2c1ccc(F)cc1 (stereo unspecified) | -0.52
CCc1c(C(=O)OC)nn(-c2ccc(C)cc2)c(=O)c1C#N | 0.37
Cc1ccc(-n2c(=O)[nH]c3sc(-c4ccccc4)cc3c2=O)cc1 | 3.2*
C=C1SC(=Nc2cccc(Cl)c2C)N(C(=O)c2c(F)cccc2F)C12CCCCC2 | -1.4
CCCCNC(=O)NC1Cc2ccccc2C1 | -0.91
CC(C)N(CCC#N)C(=O)Nc1ccc2c(c1)CCO2 | 0.86
COc1ccc(-c2noc(CSc3nc4ccccc4[nH]3)n2)cc1OC | 3.2*
O=C(OCc1ccccc1Br)c1cc([N+](=O)[O-])cc2c1-c1ccc([N+](=O)[O-])cc1/C2=N\O | -1.6
Oc1ccc(Cl)cc1C(c1c[nH]c2ccccc12)c1c[nH]c2ccccc12 | 4.3*
COc1ccc(C2Nn3c(nnc3-c3ccccc3)SC2C(=O)N2CCCC2)cc1 (stereo unspecified) | -0.3
Cc1ccc(C(=O)CC2(O)C(=O)Nc3c(C)cccc32)cc1 (stereo unspecified) | -0.02
Cc1nn(C)c(N/N=C/c2cc(Br)cs2)c1[N+](=O)[O-] | 0.7
Cc1ccc(Cl)c(OCC(O)Cn2cnc3ccccc32)c1 (stereo unspecified) | 0.51
CC1CC(=O)C2=C(C1)Nc1nc(C(F)(F)F)nn1C2c1ccccc1 (stereo unspecified) | 5.2*
CCC(=O)Oc1ccc2c(=O)c(Oc3ccccc3Br)coc2c1 | 4.3*
O=C(Cn1cncn1)c1ccccc1Cl | -0.27
COc1ccc([N+](=O)[O-])c(OC)c1C(=O)Nc1ccc(F)c(Cl)c1 | -0.3
CC(C)(CO)NC(=O)C1CCCNC1=O (stereo unspecified) | 0.51
CC(C)c1ccc2c(c1)CCC1C(C)(CNC(=O)/C=C/C(=O)O)CCCC21C (stereo unspecified) | -0.51
Clc1ccc(Sc2ccc(-c3ccccn3)s2)cc1 | 0.19
C/C(=N\NC(=O)CC#N)c1ccccc1 | 2
COc1cc(C2N3CC4(C)CN2CC(C)(C3)C4)ccc1O (stereo unspecified) | 2.7
CCCc1ccc(Oc2ccc(NC(=O)C3CC3C(=O)O)cn2)c(OC)c1 (stereo unspecified) | -0.32
NC(Cc1c[nH]c2ccccc12)C(=O)O (stereo unspecified) | 2.3
CCOC(=O)c1cn(Cc2ccccc2)c2cc(C)nn2c1=O | -0.01
COCc1nc(-c2cc3ccc(C)cc3[nH]c2=O)no1 | 0.75
Cc1ccc(-c2n[nH]c(S(C)(=O)=O)c2C#N)cc1 | -2.1
Cc1ccc(-c2nnc(NCc3ccccc3)c3ccccc23)cc1S(=O)(=O)NCCO | 0.06
CSC1=NC(C)(C)CCC12C=CC(=O)C=C2 | 3.2*
